Screens as filed in PubChem BioAssay.
In the library only some 3.5% were active in any assay of this set; here they are far more common.
FBW7 act = FBW7 E3 ligase activators, primary screen, biochemical, AlphaScreen, human | AlphaScreen FBW7–phospho-cyclin E peptide binding, activator screen | normalized activity (activation), % at 26.1 µM | 650,000 compounds, 0.13% hits | AID 1259310, 2017; in the data active = normalized activity above about 1.9%;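 note: purified mutant Fbw7 with reduced substrate affinity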
GPR151 ag = activators of human GPR151, primary screen, cell-based, PathHunter beta-arrestin, luminescence | G-protein coupled receptor 151 (Homo sapiens), Q8TDV0 | PathHunter beta-arrestin GPR151 cells | activation, % at 11.2 µM | 650,000 compounds, 1% hits; in the data active = activation above about 4.9%;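 note: 0% = median of compound wells and 100% = cells with positive control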
MITF inh = MITF inhibitors, primary screen, biochemical, AlphaScreen, human; Microphthalmia-associated transcription factor (Homo sapiens), O75030; AlphaScreen MITF homodimerization, bead proximity signal; inhibition, % at 2.6 µM; 650,000 compounds, 0.91% hits; AID 1259374, 2018; in the data active = inhibition above about 50%;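 note: 0% = vehicle wells with protein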
TEAD-YAP inh = TEAD-YAP interaction inhibition, primary screen, TEAD-YAP interaction inhibitor project, luminescence, HEK-TIYL cells; TEAD-Gal4/YAP UAS-luciferase luminescence; AID 1259422, 2018; 640,000 compounds, 1.4% hits; inhibition, % at 9.12 µM; in the data active = inhibition above about 32%;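 note: 0% = median of test compound wells and 100% = reference inhibitor wells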
Numbers without * were called inactive.

SMILES	FBW7 act	GPR151 ag	MITF inh	TEAD-YAP inh
CCOc1ccc2nc(Nc3nc(O)cc(=O)[nH]3)nc(C)c2c1	0	0	12	-5
COCCOC(=O)c1c(C)oc2cc(Br)c(OCC(=O)OC(C)C)cc12	0	-1	-3	4
O=C(COCCn1cc(-c2ccc(Cl)cc2)cn1)NCCN1CCOCC1	0	1	5	-4
O=Cc1cc(Cl)ccc1OCCOc1ccccc1	0	-1	-3	-48
NC(=O)c1ccccc1Nc1cc(NC(=O)Cc2ccc(F)cc2)ncc1C(F)(F)F	0	2	18	95*
CCCCc1ccc(C2=N/C(=C\c3ccc(C)cc3)C(=O)O2)cc1	0	0	-6	-4
Cc1c(NC(=O)CSc2nnc3c4ccccc4n(CCc4ccccc4)c3n2)c(=O)n(-c2ccccc2)n1C	0	0	11	47*
O=C1CCCN1CCCNc1nc2ncnc(Nc3ccc(N4CCOCC4)cc3)c2[nH]1	0	-2	17	38*
COc1ccc(NS(=O)(=O)c2ccc(Cc3ccc(S(=O)(=O)Nc4ccc(OC)cc4OC)cc3)cc2)c(OC)c1	1	0	20	37*
COc1ccccc1NC(=O)Cn1cnc2sc(C(=O)Nc3ccc(C(F)(F)F)cc3)c(C)c2c1=O	2.2*	0	6	-6
Cc1cc(O)cc2c1C(=O)/C(=C/c1cccnc1)O2	0	-6	-4	61*
c1ccc(CCNc2ncnc3ccccc23)cc1	0	0	3	24
COc1ccc2nc(NC(=O)c3ccco3)sc2c1	0	-8	5	42*
CN1CCN(C(=O)CN2C(=O)c3ccccc3C2=O)CC1	0	0	6	4
CCCOc1ccccc1/C=C1\SC(N)=NC1=O	0	0	4	7
CN(C)/C=N/c1nnc(SCC(=O)Nc2ccc(Cl)c(Cl)c2)s1	0	-1	-1	2
COc1cccc(C2=CC(c3cc(OC)c(OC)c(OC)c3)n3ncnc3N2)c1 (stereo not given)	0	0	10	68*
N#Cc1ccc(OCC(=O)OCC(=O)NCc2ccco2)cc1	0	-1	3	4
CN(Cc1cc(Br)c(O)c2ncccc12)C1CCCCC1	-1	2	79*	87*
CCOC(=O)c1ccc(NC(=O)c2ccccc2CCc2ccccc2)cc1	0	-1	7	4
COCCNc1ccc2ncc(-c3ccc(O)cc3)n2n1	0	1	-22	58*
O=C1CCCN1CCCNc1nc(N2CCN(c3ccccn3)CC2)nc2c1ncn2-c1ccsc1	0	-3	-7	58*
COc1ccc(OCC(=O)N2CCc3ccccc3C2)cc1	0	1	15	-7
O=C(NCCc1c[nH]c2ccccc12)C(=O)NCc1ccc(Cl)cc1	0	0	-8	-2
COc1ccc(S(=O)(=O)Nc2cccc(-c3ccc4nncn4n3)c2)cc1F	1	0	15	45*
SMILES	FBW7 act	GPR151 ag	MITF inh	TEAD-YAP inh
O=C(N/N=C/c1ccc(O)cc1O)c1cccc(NC(=O)c2ccccc2F)c1	0	0	10	40*
N#Cc1c(NC(=O)CSc2ncn[nH]2)sc2c1CCCC2	0	-1	4	49*
NC1=C/C(=N\S(=O)(=O)c2ccc(Br)cc2)c2ccccc2C1=O	0	-1	3	10
CCn1c(SCC(=O)NC(=O)Nc2ccc3c(c2)OCCO3)nnc1-c1cccs1	0	0	-1	-4
COc1ccc(OC)c(C2C(C#N)=C(N)Oc3c2c(C)nn3-c2ccccc2)c1 (stereo not given)	0	-2	4	12
O=C(CSc1nnc(-c2ccncc2)o1)c1cccc([N+](=O)[O-])c1	0	0	-2	-12
Cc1ccc2nc(C)c(C(=O)NC(C)C)n2c1	1.9*	-1	22	2
O=C(NCc1ccccc1)c1c(Cl)nc(Cl)c(Cl)c1Cl	0	0	-2	47*
CCCCCCC(=O)Oc1ccc2cc(OC(=O)CCCCCC)ccc2c1	0	0	1	-2
COc1ccc(COC(=O)C2=C(C)NC3=C(C(=O)CC(C)(C)C3)C2c2ccccc2)cc1 (stereo not given)	2.6*	0	14	7
